According to PubChem BioAssay:
A number with no mark means an inactive call. For part of these data: Entries with a potency or affinity are not part of this list. Active and inactive are the calls of the source. Unless noted, the rule behind the calls is not given here.

Columns and labels:
[1] = antimalarial activity against Dd2 strain (AID 2302;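 active = growth inhibition above 50% at the single 2 µM test dose, taken to imply half-maximal potency below 2 µM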;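 note: 0% = DMSO untreated growth and 100% = chloroquine plus artemisinin killed control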); conditions: P. falciparum Dd2 in RBCs, LDH growth readout, 72 h; at 2 µM; active compounds read high
[2] = human hepatoma cell viability loss – ATP luminescence, cytotoxicity control for P. falciparum antimalarial project, primary screen (AID 2303;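 active = inhibition above 50%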;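 note: 0% = DMSO wells and 100% = digitonin-killed cells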); conditions: HepG2 viability, 24-48 h, at 10 µM, active compounds read high
[3] = molecular target: L-lactate dehydrogenase (Plasmodium falciparum (isolate CDC / Honduras)) (UniProt Q27743); test: PfLDH activity inhibition – cell lysate, 3D7 strain, counter-screen for P. falciparum growth inhibition project (AID 2304);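 note: 0% = vehicle and 100% = reference inhibitor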; conditions: P. falciparum 3D7 crude extract, LDH APAD/NBT absorbance; at 2 µM; active compounds read high
[4] = inhibition of 3D7 malaria parasite growth – strain 3D7 (AID 2306);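 note: 0% = DMSO wells and 100% = chloroquine plus artemisinin control wells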; conditions: P. falciparum 3D7 erythrocytic growth, LDH absorbance, 72 h; at 2 µM; active compounds read high
[5] = molecular target: Calcium-dependent protein kinase 1 (Plasmodium falciparum (isolate 3D7)) (UniProt P62344); test: PfCDPK1 kinase inhibitors, biochemical, TCAMS library (AID 1159585; cut-off not given, nearly all actives have IC50 up to about 0.98 µM;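 note: inhibitors leave more ATP so luminescence rises with inhibition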); conditions: recombinant PfCDPK1, Kinase-Glo ATP depletion luminescence
[6] = molecular target: Plasmodium falciparum protein kinase 6 (PK6, PF3D7_1337100) (UniProt Q8IDW1); test: PfPK6 kinase inhibitors, biochemical, TCAMS library (AID 1159586); conditions: recombinant PfPK6, Kinase-Glo ATP depletion luminescence
[7] = molecular target: Protein kinase 7 (PK7), Plasmodium falciparum 3D7 (PF3D7_0213400) (UniProt Q7YTF7); test: inhibition of Plasmodium PK7 catalytic activity – biochemical, TCAMS antimalarial set, Kinase-Glo luminescence (AID 1159587); conditions: recombinant PfPK7, Kinase-Glo ATP depletion luminescence
[8] = molecular target: Calcium-dependent protein kinase 4 (Plasmodium falciparum (isolate 3D7)) (UniProt Q8IBS5); test: PfCDPK4 kinase inhibitors, biochemical, TCAMS library (AID 1159588; cut-off not given, nearly all actives have IC50 up to about 0.91 µM); conditions: recombinant PfCDPK4, Kinase-Glo ATP depletion luminescence
Calcium-dependent protein kinase 4 (Plasmodium falciparum (isolate 3D7)), sequence (Q8IBS5 whole entry, looked up): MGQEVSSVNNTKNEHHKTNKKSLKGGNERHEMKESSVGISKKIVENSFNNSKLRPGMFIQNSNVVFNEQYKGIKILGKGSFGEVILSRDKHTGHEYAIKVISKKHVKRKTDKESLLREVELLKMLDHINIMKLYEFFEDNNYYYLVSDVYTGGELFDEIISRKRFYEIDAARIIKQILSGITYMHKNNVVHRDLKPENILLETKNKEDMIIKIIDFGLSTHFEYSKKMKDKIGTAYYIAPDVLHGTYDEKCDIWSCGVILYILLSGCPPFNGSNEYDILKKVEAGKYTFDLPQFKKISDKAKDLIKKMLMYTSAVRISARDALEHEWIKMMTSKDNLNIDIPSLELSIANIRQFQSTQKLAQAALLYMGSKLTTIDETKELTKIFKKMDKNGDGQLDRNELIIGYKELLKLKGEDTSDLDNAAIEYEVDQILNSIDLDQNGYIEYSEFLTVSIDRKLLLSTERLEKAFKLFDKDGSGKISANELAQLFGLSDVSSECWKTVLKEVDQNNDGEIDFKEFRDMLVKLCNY

Plasmodium falciparum protein kinase 6 (PK6, PF3D7_1337100), sequence (Q8IDW1 1-305): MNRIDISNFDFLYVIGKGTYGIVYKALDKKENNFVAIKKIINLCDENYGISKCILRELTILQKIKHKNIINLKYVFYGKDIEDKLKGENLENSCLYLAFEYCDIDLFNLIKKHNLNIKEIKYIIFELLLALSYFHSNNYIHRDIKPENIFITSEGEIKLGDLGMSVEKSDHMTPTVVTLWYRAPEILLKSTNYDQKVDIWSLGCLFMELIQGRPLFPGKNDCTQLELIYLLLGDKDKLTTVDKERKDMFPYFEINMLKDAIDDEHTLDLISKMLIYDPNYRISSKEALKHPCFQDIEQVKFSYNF
Calcium-dependent protein kinase 1 (Plasmodium falciparum (isolate 3D7)), sequence (P62344 whole entry, looked up): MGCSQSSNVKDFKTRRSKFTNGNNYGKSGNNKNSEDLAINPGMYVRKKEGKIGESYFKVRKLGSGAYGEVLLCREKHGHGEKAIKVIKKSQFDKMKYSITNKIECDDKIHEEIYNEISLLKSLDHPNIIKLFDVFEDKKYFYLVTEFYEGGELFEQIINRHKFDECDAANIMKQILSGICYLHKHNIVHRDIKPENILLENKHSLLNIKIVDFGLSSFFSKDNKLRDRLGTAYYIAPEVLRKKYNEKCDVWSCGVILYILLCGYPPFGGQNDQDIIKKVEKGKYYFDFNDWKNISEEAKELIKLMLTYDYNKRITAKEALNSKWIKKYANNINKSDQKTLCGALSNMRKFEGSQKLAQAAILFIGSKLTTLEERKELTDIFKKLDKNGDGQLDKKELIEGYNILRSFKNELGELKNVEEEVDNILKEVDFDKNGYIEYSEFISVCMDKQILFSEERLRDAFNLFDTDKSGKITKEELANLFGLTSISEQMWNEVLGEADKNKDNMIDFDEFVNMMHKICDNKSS
L-lactate dehydrogenase (Plasmodium falciparum (isolate CDC / Honduras)), sequence (Q27743 whole entry, looked up): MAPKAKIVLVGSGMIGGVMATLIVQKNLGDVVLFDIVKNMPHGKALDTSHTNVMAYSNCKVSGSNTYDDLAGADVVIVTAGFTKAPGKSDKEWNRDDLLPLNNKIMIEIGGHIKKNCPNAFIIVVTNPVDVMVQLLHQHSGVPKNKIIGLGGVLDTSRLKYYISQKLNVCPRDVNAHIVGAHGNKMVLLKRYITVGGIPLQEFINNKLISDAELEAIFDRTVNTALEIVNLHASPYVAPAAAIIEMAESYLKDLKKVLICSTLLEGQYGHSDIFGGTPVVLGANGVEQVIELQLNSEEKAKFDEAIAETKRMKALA
Protein kinase 7 (PK7), Plasmodium falciparum 3D7 (PF3D7_0213400), sequence (Q7YTF7 1-343): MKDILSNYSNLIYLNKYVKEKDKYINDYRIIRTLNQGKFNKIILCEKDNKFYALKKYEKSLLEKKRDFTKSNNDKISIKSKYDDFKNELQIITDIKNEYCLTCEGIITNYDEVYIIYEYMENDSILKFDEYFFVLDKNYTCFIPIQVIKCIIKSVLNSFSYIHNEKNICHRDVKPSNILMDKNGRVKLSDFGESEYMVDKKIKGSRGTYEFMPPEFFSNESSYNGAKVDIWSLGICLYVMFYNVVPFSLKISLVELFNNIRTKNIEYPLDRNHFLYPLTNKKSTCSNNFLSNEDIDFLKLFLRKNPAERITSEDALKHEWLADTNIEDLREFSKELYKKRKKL

| SMILES | growth inhibition [1] | inhibition [2] | inhibition [3] [%] | growth inhibition [4] | outcome [5] | outcome [6] | outcome [7] | outcome [8] |
| --- | --- | --- | --- | --- | --- | --- | --- | --- |
| Cn1cncc1C(=O)Nc1cccc(-c2ccc(-c3nc4ccc(F)cc4[nH]3)s2)c1 | 27% | -9% | 1 | 99% (active) | inactive | inactive | inactive | inactive |
| C#CCNCc1ccc(-c2ccc(-c3nc4ccc(C(F)(F)F)cc4[nH]3)s2)cc1 | 28% | 37% | 0 | 98% (active) | inactive | inactive | inactive | inactive |
| COc1ccc(-n2nc(C(=O)NCc3ccccc3OC)c3ccccc3c2=O)cc1 | 94% (active) | 2% | 0 | 102% (active) | inactive | inactive | inactive | inactive |
| O=C(/C=C/c1ccccc1Cl)Nc1ccc(Br)c(OCCN2CCN(CCN3CCCC3)CC2)c1 | 89% (active) | 26% | -7 | 99% (active) | inactive | inactive | inactive | inactive |
| CCc1cc(NCc2ccncc2)nc(Nc2ccc(F)cc2)n1 | 17% | 8% | 0 | 92% (active) | inactive | inactive | inactive | inactive |
| COc1ccc(OCCCON)cc1 | -3% | 3% | -1 | 98% (active) | inactive | inactive | inactive | inactive |
| Cn1c2c(c3ccccc31)CN(CCC1(c3ccc(Cl)c(Cl)c3)CN(C(=O)c3ccccc3)CCO1)CC2 (configuration not stated) | 88% (active) | 10% | 3 | 97% (active) | inactive | inactive | inactive | inactive |
| COCCC[C@H]1C(=O)O[C@H]2CCC[C@@H]21 | 85% (active) | -9% | -4 | 93% (active) | inactive | inactive | inactive | inactive |
| COc1ccc(CN=C(N)Nc2nc(-c3ccc(OCCCn4ccnc4)cc3)cs2)cc1 | 67% (active) | 15% | -5 | 100% (active) | inactive | inactive | inactive | inactive |
| COCCOc1nc(N)nc2ncc(Cc3cc(OC)ccc3OC)c(C)c12 | 0% | 61% (active) | -5 | 96% (active) | inactive | inactive | inactive | inactive |
| CCNc1cc(C(=O)N[C@@H](Cc2ccccc2)[C@H](O)CN[C@@H]2CCc3ccccc32)cc(N2CCCC2=O)c1 | 93% (active) | -5% | 6 | 92% (active) | inactive | inactive | inactive | inactive |
| Cc1ccc(C)c(NC(=O)Nc2ccc(Nc3nc(C)cc(N4CCOCC4)n3)cc2)c1 | 48% | 88% (active) | 0 | 98% (active) | inactive | inactive | inactive | inactive |
| CCOc1cc(C(=O)NCCCN2CCN(c3cccc(Cl)c3)CC2)ccc1-c1nc2cc(Cl)c(F)cc2[nH]1 | 19% | 16% | 7 | 96% (active) | inactive | inactive | inactive | inactive |
| CN(CCN)Cc1cccc(-c2cccc(-c3nc4ccc(F)cc4[nH]3)c2)c1 | 19% | 20% | 6 | 95% (active) | inactive | inactive | inactive | inactive |
| Cc1cc(N[C@@H](CC(C)C)C(=O)NCc2cccs2)nc(NCCc2ccc(F)cc2)n1 | 59% (active) | 20% | -2 | 100% (active) | inactive | inactive | inactive | inactive |
| CCC[C@@H]([C@@H](CC1CCC(C)CC1)C(=O)N[C@@H](CCCNc1ncccn1)C(=O)Nc1nccs1)N(O)C=O (some centres not stated) | 98% (active) | 10% | 5 | 98% (active) | inactive | inactive | inactive | inactive |
| NOCCCCOc1ccccc1 | 2% | 12% | -4 | 99% (active) | inactive | inactive | inactive | inactive |
| CN1CCN(Cc2ccc(-c3ccc4c(Nc5cc(O)c(F)cc5Cl)ccnc4c3)o2)CC1 | 99% (active) | 27% | 3 | 101% (active) | inactive | inactive | inactive | inactive |
| Fc1cccc(Nc2nc(NCc3ccc(Cl)c(Cl)c3)nc(Nc3cccc(F)c3)n2)c1 | 7% | -5% | 3 | 99% (active) | inactive | inactive | inactive | inactive |
| COc1ccc2nc3cc(Cl)ccc3c(NCCN3CCN(C)CC3)c2c1 | 99% (active) | 29% | 2 | 100% (active) | inactive | inactive | inactive | inactive |

| SMILES | growth inhibition [1] | inhibition [2] | inhibition [3] [%] | growth inhibition [4] | outcome [5] | outcome [6] | outcome [7] | outcome [8] |
| --- | --- | --- | --- | --- | --- | --- | --- | --- |
| COc1ccc(CNC2Cc3ccccc3C2)cc1-c1ccc(OC)c(S(=O)(=O)NCCN2CCCC2)c1 | 97% (active) | 31% | -9 | 101% (active) | inactive | inactive | inactive | inactive |
| COc1cccc(C=NNc2cc(C)nc3ccccc23)c1 | 46% | 16% | -8 | 101% (active) | inactive | inactive | inactive | inactive |
| N#Cc1ccc(-c2ccc(C(=O)NCCCCN3CC=C(c4ccc5c(c4OCC4CC4)CCCC5)CC3)cc2)cc1 | 83% (active) | 22% | 4 | 100% (active) | inactive | inactive | inactive | inactive |
| O=c1[nH]c(=O)n2c(nc3ccccc32)[nH]1 | -1% | 21% | 6 | 95% (active) | inactive | inactive | inactive | inactive |
| CC1(C)CC(NCCCCCCCOc2ccc(OCc3ccccc3)cc2)CC(C)(C)N1 | 73% (active) | 99% (active) | 0 | 100% (active) | inactive | inactive | inactive | inactive |
| Cc1cc(-c2ccc(CNC3Cc4ccccc4C3)cc2)ccc1S(=O)(=O)NCCN1CCCC1 | 73% (active) | 99% (active) | 0 | 101% (active) | inactive | inactive | inactive | inactive |
| C=CCOC(=O)N1CCC(CNCc2ccc(-c3ccc(-c4nc5ccc(C(F)(F)F)cc5[nH]4)cc3)cc2)C1 (configuration not stated) | 98% (active) | 44% | -2 | 103% (active) | inactive | inactive | inactive | inactive |
| CNC(=O)c1c(NC(=O)c2cccs2)sc2c1CCCC2 | 2% | 2% | -1 | 94% (active) | inactive | inactive | inactive | inactive |
| O=C(Nc1ccc(Cl)cc1)c1ccc(CN2CCCN(Cc3ccc(F)cc3)CC2)cc1 | 8% | 48% | 6 | 91% (active) | inactive | inactive | inactive | inactive |
| O=C(Cc1ccc(F)cc1)NC1CCN(c2ccnc3cc(Cl)ccc23)C1 (configuration not stated) | 85% (active) | -1% | 1 | 99% (active) | inactive | inactive | inactive | inactive |
| CC(C)NCc1ccc(-c2ccc(-c3nc4ccc(F)cc4[nH]3)cc2)cc1 | 100% (active) | 14% | -5 | 101% (active) | inactive | inactive | inactive | inactive |
| Cc1[nH]c(C)c(-c2csc3ccccc23)c(=O)c1Cl | 75% (active) | 7% | 6 | 97% (active) | inactive | inactive | inactive | inactive |
| Cc1cc(C(=O)Nc2ccc(C)c(-c3nc(N(C(=O)c4ccc(F)c(C)c4)C4CCNCC4)nc4c3ccc(=O)n4-c3c(F)cccc3F)c2)ccc1F | 99% (active) | 4% | -3 | 99% (active) | inactive | inactive | inactive | inactive |
| Cc1cc(N2CCC(NS(=O)(=O)c3cccc4cccnc34)CC2)nc(Nc2cccc(C#N)c2)n1 | 87% (active) | 12% | -3 | 98% (active) | inactive | inactive | inactive | inactive |
| O=S(=O)(Nc1cc2c(cc1OCCCN1CCCCC1)CCNCC2)c1ccc(-c2ccc(Cl)cc2)cc1 | 19% | 77% (active) | 2 | 100% (active) | inactive | inactive | inactive | inactive |
| CCC(Cc1cnc2nc(N)nc(N)c2n1)c1ccc(C(=O)O)cc1 (configuration not stated) | -2% | 15% | -2 | 93% (active) | inactive | inactive | inactive | inactive |
| N#Cc1ccc(-c2ccc(C(=O)NCCCCN3CCC(c4ccc5c(c4OCC(N)=O)CCCC5)CC3)nc2)cc1 | 97% (active) | 21% | -4 | 100% (active) | inactive | inactive | inactive | inactive |
| CC(CN1CCN(C)CC1)C(=O)Nc1cccc(-c2ccc(-c3nc4ccc(F)cc4[nH]3)cc2)c1 (configuration not stated) | 98% (active) | 10% | 1 | 101% (active) | inactive | inactive | inactive | inactive |
| CCCN1CC[C@@H](CCCc2ccnc3ccc(O)cc23)[C@@H](CC)C1 | 14% | 10% | -2 | 93% (active) | inactive | inactive | inactive | inactive |
